Source: PubChem
Hits are enriched below; roughly 6.9% of the tested compounds scored in any of these assays.
Vif-A3F inh – inhibitors of Vif-A3F interaction; HeLa A3F-eYFP + Vif (tagged APOBEC3F with the HIV-1 protein that degrades it), YFP fluorescence increase; 0.2% of 390,000 active; Potency, µM (titrated, usually from 46.1 µM); further: nearly all actives have a fitted effect of over 65% in size
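HeLa cells stably expressing A3F-eYFP plus Vif, plated and incubated overnight at 37 deg C, then exposed to compounds overnight at 37 deg C. Blocked degradation read as raised yellow fluorescence (Ex 488/Em 500-530).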
MCF10A rerep – induces DNA re-replication in MCF 10a normal breast cells | MCF 10A DNA re-replication, Hoechst nuclear intensity, 48 h | Potency, µM (top dose mostly 46.1 µM), actives largely listed as activators | 2.9% of 350,000 active; further: nearly all actives have a fitted effect of over 50% in size
Vif-A3G inh – Vif-A3G binding inhibition | Q9HC16 | HeLa A3G-eYFP + Vif (tagged APOBEC3G with the HIV-1 protein that degrades it), YFP fluorescence, overnight | Potency, µM (series often up to 46.1 µM), hits mostly inhibitors | 0.076% of 410,000 active | AID 602310; further: nearly all actives have a fitted effect of over 60% in size
Target sequence (Q9HC16 whole entry, looked up): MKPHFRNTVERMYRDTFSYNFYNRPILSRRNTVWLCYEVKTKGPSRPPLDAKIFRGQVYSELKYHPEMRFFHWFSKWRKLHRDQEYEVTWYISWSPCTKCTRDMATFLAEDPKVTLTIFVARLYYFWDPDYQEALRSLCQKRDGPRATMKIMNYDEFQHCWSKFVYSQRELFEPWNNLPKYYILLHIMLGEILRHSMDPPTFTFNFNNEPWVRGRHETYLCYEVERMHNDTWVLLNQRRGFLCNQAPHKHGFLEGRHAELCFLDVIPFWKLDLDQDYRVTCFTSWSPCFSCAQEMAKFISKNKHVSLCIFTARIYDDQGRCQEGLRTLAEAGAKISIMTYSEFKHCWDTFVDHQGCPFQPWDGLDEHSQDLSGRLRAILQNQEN
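Read-out is eYFP fluorescence (Ex 488/Em 500-530) from Vif-expressing HeLa A3G-eYFP cells; more signal means A3G escaped Vif-mediated degradation. Cells plated overnight, compound pinned in, incubated overnight at 37 deg C.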
Giardia killer – kills Giardia lamblia | Giardia lamblia trophozoite viability | activity change, % at 7.66 µM, hits read low | 0.15% of 340,000 active; in the data active means activity change below about -80%; inconclusive means between about -30% and that limit;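 further: parasites exposed to compound for two days anaerobically before the ATP read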
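Media and compound were dispensed first, then trophozoites at 100 cells/well; plates sat 48 hrs at 37 deg C without oxygen before ATP luminescence reagent was added and read after 15-30 min at room temperature.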
IL1B secr inh – inflammasome signaling inhibition, IL-1 beta readout; THP-1 LPS/ATP IL-1B secretion, AlphaLISA, 16 h; hits give low values; activity change, % at 57.5 µM; 4.7% of 360,000 active; AID 743279; in the data active means activity change below about -50%; inconclusive means mostly about -30% to -49%
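Secreted IL-1B measured by AlphaLISA bead assay after 16 h compound exposure of THP-1 cells; compounds (final up to 57.5 uM) added 1 h before LPS (250 ng/mL) and ATP (1.25 mM) stimulation; lower signal means less secretion.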
SW480 rereplic – DNA re-replication induction in SW480 cells; SW480 DNA re-replication, Hoechst DNA content imaging, 48 h; Potency, µM (doses to about 46.1 µM), actives largely listed as activators; 1.8% of 340,000 active; AID 624297; further: nearly all actives have a fitted effect of over 55% in size
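DNA re-replication was detected as more nuclei of elevated Hoechst intensity after 48 hr exposure to compound (23 nL pinned per well of 250 cells).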
A number is an active result; n = inactive; u = inconclusive; x = no result given; [ ] = another dose, or the depositor's remark. Unless noted, the call rests on the fitted dose curve; in most records, active means well fitted curve in the direction sought with a large enough effect; inconclusive means small, poorly fitted or top-dose-only effect, or another doubt; inactive means no such curve, though single readings can be large; an effect the other way counts as inactive or inconclusive.

SMILES | Vif-A3F inh | MCF10A rerep | Vif-A3G inh | Giardia killer | IL1B secr inh | SW480 rereplic
COC(=O)c1cc(OC)c(OC)cc1NC(=O)Cn1nnc(-c2ccccc2Cl)n1 | n | n | u | n | n | 15µM
CCN(CC)C(=O)CSc1nc2ccc(NC(=O)CSc3nccn3C)cc2s1 | n | n | n | n | -53.0 | n
CC(=O)Nc1ccc(SCCN2CCN(CC(C)C)CCC2=O)cc1 | x | x | n | n | x | x
COCCNC(=O)/C(C#N)=C/C(C)=C/c1ccccc1 | n | n | n | n | -83 | n
CCOc1cccc2cc(-c3nnc(NCc4ccco4)s3)c(=O)oc12 | n | 20.6µM | n | n | n | u
O=C(CSC1=NCCS1)N1CCN(c2ccc(Cl)cc2)CC1 | n | u | n | u | -77 | n
Cc1cc(Nc2cccc(Cl)c2)c2ccccc2n1 | n | n | n | n | u | n
Cc1cc(NC(=O)c2ccc3c(c2)OCCO3)cc(-c2nc3ccccc3o2)c1O | n | x | n | x | x | x
Cc1cc(C)n(CC(=O)Nc2cc(F)ccc2F)c(=O)c1C#N | n | x | n | x | x | x
Cc1ccc2oc(=O)c3cnn(CC(=O)N4CCN(c5cc(Cl)ccc5C)CC4)c3c2c1 | n | x | n | x | x | x
Cc1ccc(N2CC(NC(=O)c3ccc(S(=O)(=O)N(C)C)cc3)CC2=O)cc1C (centres undefined) | n | x | n | x | x | x
CCC(c1nnnn1C1CCCC1)N(Cc1cccs1)Cc1cc2cc(C)ccc2[nH]c1=O (centres undefined) | n | u | n | n | -54 | u
CC(C)C[C@H]1CN=C(Nc2ccccc2)N1CCc1ccc(F)cc1 | n | u | n | n | n | u
O=C1NC[C@@H](CCCCN2C[C@H](Cc3ccccc3)N(CCC3CCCCC3)C(=O)C2=O)N(CCc2ccccc2)C1=O | x | x | x | x | -51 | x
O=C(/C=C/c1ccccc1)NC(=O)c1ccccc1O | n | n | n | n | -57.9 | n
COc1ccc2[nH]c(CCc3nc4c(OC)c(OC)ccc4[nH]3)nc2c1OC | x | x | n | x | x | x
Cc1cc(C)c(NC(=O)c2sc3nc4c(cc3c2N)C(=O)CC(C)(C)C4)c(C)c1 | n | u | n | n | n | n
NS(=O)(=O)c1ccc(CCNCc2ccccc2OCc2ccc(F)cc2)cc1 | n | n | n | n | -90 | n
CC(=O)Nc1nonc1NC(=O)CSc1nc2ccccc2o1 | n | n | n | n | n | 21µM
OCC1(Cc2ccccc2F)CCCN(CCc2ccccc2)C1 (centres undefined) | n | n | n | n | n | n
CN(C)c1ccc(CNC(=O)c2ccc(Cn3c(SCc4ccccc4)nc4cccnc43)cc2)cc1 | n | x | n | x | x | x
CCOCC(=O)NC1CCc2cc(OC)c(OC)c(OC)c2-c2ccc(SC)c(=O)cc21 (centres undefined) | n | u | n | n | n | 0.052µM
CC(=O)c1sc(C(C)(C)C)cc1NC(=O)/C=C/C(=O)O | n | u | n | n | -96 | n
CCOc1ccc(NC(=O)CC2C(=O)N(c3cccc(C)c3)C(=O)N2CCC2=CCCCC2)cc1 (centres undefined) | n | x | n | x | x | x
C[N+]1(CC(=O)c2ccc(Oc3ccc(C(=O)C[N+]4(C)CCOCC4)cc3)cc2)CCOCC1 | x | x | n | x | x | x
SMILES | Vif-A3F inh | MCF10A rerep | Vif-A3G inh | Giardia killer | IL1B secr inh | SW480 rereplic
CCOc1ccc(C2NC(=O)C(C#N)=C(S)N2c2ccc(C)cc2)cc1OC (centres undefined) | n | u | n | n | -59 | u
Cc1ccc(C(=O)C2CCN(C(=S)NCCCOC(C)C)CC2)cc1 | n | n | n | n | n | 14.6µM
COc1ccc(-c2c(-c3cccc(C)c3)oc3ccc(-c4ccc5c(c4)OCO5)cc23)cn1 | n | n | n | n | n | n
Nc1ccc2oc3ccc(N)cc3c(=O)c2c1 | n | u | n | n | -73 | u
O=C(NC(=S)Nc1ccc(CN2CCOCC2)cc1)c1ccc([N+](=O)[O-])cc1 | n | n | n | n | n | n
CCOc1ccccc1CNC(=O)CCc1c(C)nn(-c2ccc(N3CCCCC3)nn2)c1C | n | x | n | x | x | x
Cc1cc(Nc2ccc(F)cc2)c2ccccc2n1 | n | x | n | x | n | x
CC(=O)N1N=C(c2ccccc2O)CC1c1cccs1 (centres undefined) | n | u | n | u | -65 | n
CCN(CC)c1ccc(/C=c2/sc3nnc(-c4ccccc4C)n3c2=O)cc1 | 1.3µM | n | n | n | n | n
CCOC(=O)CNC(=O)C(Cc1ccccc1)NS(=O)(=O)c1cccs1 (centres undefined) | n | 21µM | n | n | n | n
CC(C)(C)c1ccc(NC(=O)COC(=O)c2ccccc2OCC(=O)Nc2ccc(Br)cc2)cc1 | x | x | n | x | x | x
CCOC(=O)c1ccc(S(=O)(=O)NNC(=O)c2cccc(N(C)C)c2)cc1 | n | n | n | n | -141.2 | n
COCCNC(=O)/C(C#N)=C/C=C/c1ccccc1[N+](=O)[O-] | n | 15µM | n | n | -107 | n
O=C(Cn1c(COc2ccccc2)nc2ccccc21)Nc1cc(Cl)ccc1Cl | n | n | n | n | n | n
COc1cc(OC)c2c(-c3cccc(-c4ccc(NC(C)=O)cc4)c3)cc(=O)oc2c1 | n | u | n | n | n | 9.2µM
Cc1ccccc1Cn1c(C)c(CNCCCc2ccccc2)c(C(=O)O)c1C | n | x | n | x | x | x
O=C(NCC1CC1)c1ccc2nc(-c3ccoc3)c(-c3ccoc3)nc2c1 | x | x | n | n | x | x
COc1cc(C(=O)N2CCN(c3ccc(C)cc3C)CC2)cc(OC)c1OC | n | 18µM | u | n | n | 6.5µM
Cc1ccc(NC(=O)Nc2ccc3c(c2)N(C)C(=O)CS3)nc1 | n | n | n | n | n | n
Cc1ccc(OCC(=O)Nc2ccccc2C(=O)OCc2cc(=O)n3c(C)csc3n2)cc1 | n | x | n | x | x | x
O=C(CS(=O)(=O)c1ccccc1)Nc1nnc(-c2cccs2)o1 | n | n | n | n | n | u
CC(C)c1ccc(/C=C/c2[nH]c(=O)[nH]c(=O)c2[N+](=O)[O-])cc1 | n | 18µM | n | n | -82 | n
CCC1CCCCN1c1nc(-c2ccncc2)nc2ccccc12 (centres undefined) | n | 23.1µM | n | n | n | u
COc1ccc(-c2coc3c2c(C)cc2oc(=O)c(CC(=O)O)c(C)c23)cc1 | n | x | n | x | x | x
